# According to ChEMBL document CHEMBL3988442, “University of Dundee, Small-Polar-MMV Screening Library” (2021):
# Molecular target: AMP-activated protein kinase, AMPK (Homo sapiens) (UniProt P54646+O43741+P54619+Q9UGJ0+Q9Y478+Q13131+Q9UGI9)
# Experiment: AMP-dependent Kinase enzyme assay. An in vitro enzyme assay that detects ADP turnover that is directly proportional to AMPK activity. This uses naive AMPK that is activated during the assay with MK-8722
# Format: functional
# Design: scale not given: direction of the effect not stated beside the values
# Details: 30 µM
row,SMILES,Percent Effect [%]
1,C[C@@H]1CN(Cc2nc(C(N)=O)no2)CC[C@@]1(O)C1CC1,0.276
2,CC(=O)c1ccc(-c2cnn(CC(=O)Nc3ccnn3C)c2)nc1,6.15
3,Cn1ccnc1CNC(=O)CC1CCCCO1 (stereo not given),-3.14
4,Cc1nc[nH]c1CN(C)Cc1cnn(-c2ccc(F)cc2)c1,10.8
5,CCc1nc(N)nc(NCCC(=O)NC2CCCCC2)c1C,0.541
6,CCCc1ccc(CN2CCC3(CCC(=O)N(C)CC3)CC2)o1,1.5
7,CCc1cc(=O)[nH]c(-c2ccc(NCCC(C)O)nc2)n1 (stereo not given),-6.17
8,CCOC(=O)C1(NCC(=O)Nc2cc(C)ccc2OC)CCCC1,0.781
9,CCOc1ccc(CN2CCOCC2c2[nH]ncc2C)cc1CO (stereo not given),22.7
10,Cc1cnn(C2CN(CC(O)COc3ccc(C#N)cc3)C2)c1 (stereo not given),-78.4
11,CS(=O)(=O)NC1CCN(Cc2coc(-c3ccc(Cl)cc3)n2)CC1,1.23
12,COc1cc(CNC(=O)COC2CCCC2)ccc1O,3.23
13,Cc1csc(N2CCC(CCN3CCCC3=O)CC2)n1,-12.1
14,CN(Cc1cnn(C)c1)C(=O)Nc1cccnc1-n1cccn1,0.000815
15,CC(CN(C)Cc1cccc(-n2cccn2)c1)C(F)(F)F (stereo not given),-9.02
16,COC(=O)c1ccc2c(c1)CCCN2S(=O)(=O)c1cn(C)c(C)n1,-5.88
17,COCc1nn(Cc2ccc(Br)s2)c(=O)o1,13.5
18,NC(=O)c1csc(N2C[C@@H](CN3CCOCC3)[C@@H](CO)C2)n1,3.19
19,CN(C(=O)C1CCN(Cc2cnc3ccccn23)CC1)c1ccccc1,-0.957
20,CC(C)c1cc(C2CCN(C(=O)Cn3cnnn3)CC2)[nH]n1,12.8

row,SMILES,Percent Effect [%]
1,Cc1cnc(C(=O)NCC2CCOc3ccccc3C2)cn1 (stereo not given),-2.4
2,CCOc1ccccc1CN(C)C(C)c1nc(-c2cccnc2)no1 (stereo not given),1.83
3,CN(C)CCCC(=O)NC1CC(C)(C)Cc2nc(C(C)(C)C)ncc21 (stereo not given),8.49
4,Cc1ncc(CNC(=O)NCc2c(F)cccc2OC(F)F)s1,6.42
5,COc1coc(CN2CCCC3(CCC(=O)N(CC4CC4)C3)C2)cc1=O (stereo not given),8.74
6,NC(=O)NC1CCN(Cc2ccccc2OCC(F)(F)F)CC1,-5.97
7,CN(C)C(=O)CN1CCN(c2cc(N3CCCC3CO)ncn2)CC1 (stereo not given),-0.698
8,CNC(=O)c1cn2cc(-c3cccc(Cl)c3)n(CC=C(C)C)c(=O)c2n1,2.79
9,CC(C)Cc1cc(C(=O)N2CCC(N3CCCC3)CC2)cc(O)n1,1.87
10,Cc1ccc(C(=O)NC2CCN(S(C)(=O)=O)CC2)c(=O)[nH]1,1.76
11,CN(C(=O)c1ccc2c(c1)nc(N1CC[C@H](O)C1)n2C)C1CCSCC1,9.79
12,COCCNC(=O)N1CCN(c2cc(F)ccc2F)CC1,7.95
13,COc1ccc(-c2cccc3c2OC(CN)C3)cc1F (stereo not given),0.444
14,Cc1nnc(C(C)N2CCN(Cc3noc(C(C)(C)C)n3)CC2)o1 (stereo not given),-8.02
15,Cc1cc(C(=O)N2CC[C@@]3(O)CCN(S(C)(=O)=O)C[C@H]3C2)c(C)n1C,3.49
16,COc1cccc([C@@]2(O)CC[C@@H]3CN(C(=O)c4c[nH]nc4C)C[C@@H]32)c1,10.8
17,CC(C)NC(=O)C1(Cc2ccccc2-c2cncnc2)CCCNC1 (stereo not given),18.8
18,CCOc1ccc(Br)cc1S(=O)(=O)N(CC)Cc1ccc(N(C)C)cc1,-7.47
19,Cc1ccc2nc(CN3CCCCC3CCN3CCOCC3)cn2c1 (stereo not given),6.28
20,COC(=O)c1ccc(CCn2cnc(C#N)n2)cc1,-2.56
